The results in this text go back to PubChem BioAssay AID1671448 (Corson Lab, School of Medicine, Indiana University, 2021).

Hit rate of the full screen: of about 20,000 compounds, about 660 (3.3%) were called active.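 How the source made its calls: active means enzyme reaction rate more than 3 SD below the solvent-only control wells on the same plate; inactive means the rest.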 Many of the other results were omitted from the sample, so actives are more common in it than they were.

Sequence of Ferrochelatase, mitochondrial (Homo sapiens) (P22830 whole entry, looked up): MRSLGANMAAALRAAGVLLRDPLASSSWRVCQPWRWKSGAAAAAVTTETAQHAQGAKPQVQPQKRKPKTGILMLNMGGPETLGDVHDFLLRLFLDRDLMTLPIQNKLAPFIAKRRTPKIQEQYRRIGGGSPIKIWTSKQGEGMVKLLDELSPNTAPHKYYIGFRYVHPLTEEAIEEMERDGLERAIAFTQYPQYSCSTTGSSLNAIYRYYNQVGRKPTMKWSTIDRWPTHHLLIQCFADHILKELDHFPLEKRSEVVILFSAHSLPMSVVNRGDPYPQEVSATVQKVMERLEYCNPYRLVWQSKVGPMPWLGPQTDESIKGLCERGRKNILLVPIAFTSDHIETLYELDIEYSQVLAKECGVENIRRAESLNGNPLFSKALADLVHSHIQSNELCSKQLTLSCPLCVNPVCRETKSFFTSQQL

This test addresses Ferrochelatase, mitochondrial (Homo sapiens) (UniProt P22830). The test can be described thus: inhibitors of human ferrochelatase, primary screen, biochemical, purified FECH, Ni-mesoporphyrin absorbance (AID 1671448). Conditions: Ni-mesoporphyrin absorbance 550 nm, screened at 10 µM (by protocol).
For the compound `COc1ccc(N2C(=O)CCS2(=O)=O)cc1S(=O)(=O)Nc1ccc(C(C)C)cc1`, the compound was called inactive. In the case of `Cc1ccccc1S(=O)(=O)N1CCN(Cc2nc3cccnc3n2-c2ccccc2)CC1` it was “inactive”. As for `CC(C)(C)CNC(=O)c1[nH]cnc1C(=O)NCC1CC1`, the entry is “inactive”.

`Cc1cc(F)cc(-c2c(-c3ccccc3)ncn2CCN2CCC(O)CC2)c1`: the compound was classed as active. For `COc1ccccc1C(=O)Nc1nc2n(n1)C(c1ccc(F)cc1)C=C(c1ccccc1)N2` (stereo not drawn), the compound was called active. On to `Cc1cc(C)c(-c2c(-c3ccccc3)ncn2CCOCCO)c(C)c1`, for which the call was inactive.

With `Cc1cc(C)n(CCNC(=O)c2cc(-c3ccccc3)n[nH]2)c(=O)n1`, the call was inactive. As for `O=C(Nc1nc2n(n1)C(c1c(F)cccc1Cl)C=C(c1ccccc1)N2)c1ccc(F)cc1` (stereo not drawn), the entry is “inactive”; as for `Cc1ccccc1CN1CCN(CC(=O)Nc2cccc(Cl)c2C)S1(=O)=O`, “active”. In the case of `COc1ccc(C(=O)N(Cc2nc3nc(C)cc(C)n3n2)c2ccc(F)cc2)cc1` it was “inactive”; in that of `CCOc1ccc(C(=O)N2CCN(S(=O)(=O)c3cc4c5c(c3)CCN5C(=O)CC4)CC2)cc1`, “inactive”; in that of `c1ccc(-c2ccc(-c3nccn3CCN3CCOCC3)s2)cc1`, “inactive”. In the case of `COc1ccccc1C(=O)Nc1cc(C)nn1-c1ncnc2c1cnn2-c1ccc(C)cc1C` it was “inactive”; in that of `Cc1nc(C(C)C)sc1CNC(=O)c1cn(CC2CCCNC2)nn1` (stereo not drawn), “inactive”. For the compound `COc1ccc(CNc2nc3nc(CNc4ccc(C)cc4)cc(=O)n3[nH]2)cc1`, the call was inactive. As for `CCc1ccc(S(=O)(=O)Nc2ccc(Sc3c(CC)c(C)nc4ncnn34)cc2)cc1`, the entry is “active”; as for `Cc1cccc(C(C(=O)NC2CCN(S(C)(=O)=O)CC2)N(C)C)c1` (stereo not drawn), “inactive”; as for `Cc1cccc(-c2nc3nc(CN(C)Cc4ccccc4)cc(=O)n3[nH]2)c1`, “active”. In the case of `CN(C)c1ccc(CNC(=O)c2nc(N3CCCC3)c3oc4ccccc4c3n2)cc1` it was “inactive”; in that of `COC(=O)c1ccc(NC(=O)CN2CCN(Cc3ccc(C)cc3)S2(=O)=O)cc1`, “inactive”. In the case of `Cc1cc(C)cc(C(=O)NCCn2c(-c3ccccc3)nc3cccnc32)c1` it was “inactive”. For the compound `CCc1cc(Sc2ccccc2NC(=O)c2ccc(Br)cc2)n2nc(C)nc2n1`, the compound was classed as inactive. In the case of `O=S(=O)(NCCn1c(-c2ccccc2)nc2cccnc21)c1ccc(Br)cc1` it was “active”.

With `CCCSc1ncc(CN2CCC3(CCC(=O)N(C)CC3)CC2)cn1`, the outcome was inactive. In the case of `CCc1cc(-c2nccn2CCCc2nn[nH]n2)on1` it was “inactive”; in that of `Cc1cc(C)nc(SC(C)c2n[nH]c(Cc3ccccc3)n2)n1` (stereo not drawn), “inactive”.

`Cc1cc2cc(C(=O)NCCSCc3nc[nH]c3C)ccc2o1`: the outcome was inactive. As for `CC(c1cccs1)N(C)Cc1cnc(-c2ccco2)nc1` (stereo not drawn), the entry is “inactive”; as for `CCCOc1cccc(-c2c(Nc3ccccc3)oc3c2c(=O)n(C)c(=O)n3C)c1`, “inactive”. In the case of `COc1ccc(CNc2nc3nc(CN4CCN(c5ccccc5OC)CC4)cc(=O)n3[nH]2)cc1` it was “active”. On to `Cc1cccc(NCc2cc(=O)n3[nH]c(-c4ccc(C(C)(C)C)cc4)nc3n2)c1`, for which the compound was called inactive. In the case of `Cc1cc(Sc2ccc(NC(=O)Nc3ccc(F)c(Cl)c3)cc2)n2ncnc2n1`, the compound was called inactive. As for `COc1ccc(C(=O)N2CCc3[nH]nc(-c4ccc(F)c(F)c4)c3C2)c(O)c1`, the entry is “inactive”; as for `O=C(NC(Cn1cccn1)c1ccccc1)c1cc2n(n1)CCNC2` (stereo not drawn), “inactive”; as for `COc1ccc(OC)c(Nc2nc(N(C)C)nc3c2cnn3-c2ccccc2)c1`, “inactive”.

For `COc1ccc(CNc2nc3nc(CNc4ccc(C)c(Cl)c4)cc(=O)n3[nH]2)cc1`, the call was inactive. In the case of `O=C(Nc1nc2n(n1)C(c1ccccc1Cl)C=C(c1ccccc1)N2)c1ccccc1F` (stereo not drawn) it was “active”; in that of `Nc1nc2c(c(-c3cccnc3)n1)CN(C(=O)c1cc(F)c(F)c(F)c1)C2`, “inactive”; in that of `CC(C(=O)NCCc1ccc(S(N)(=O)=O)cc1)N1C(=O)CC(C)(C)Sc2ccccc21` (stereo not drawn), “inactive”. As for `C=CC[C@@H]1CC=C[C@@H](C)N1C(=O)Cc1c(C)nc(C)[nH]c1=O`, the entry is “inactive”; as for `CCOC(=O)Cn1c(=O)n(-c2ccc(C)c(C)c2)c2nc(-c3cccc(F)c3F)nc(C(N)=O)c21`, “inactive”. In the case of `CC(C)CCNC(=O)c1nc[nH]c1C(=O)NCC(C)(C)C` it was “inactive”; in that of `Nc1ccc(S(=O)(=O)Nc2cccc(Cl)c2)cc1S(N)(=O)=O`, “active”. With `COc1cccc(CN2CC(=O)N(Cc3cccc(C(F)(F)F)c3)c3ccccc3S2(=O)=O)c1`, the compound was called inactive. With `CCc1c(C)nc2ncnn2c1Sc1ccc(NC(=O)c2cc(OC)cc(OC)c2)cc1`, the compound was classed as active. In the case of `O=C(Nc1nc2n(n1)C(c1ccccc1)C=C(c1ccc(Cl)cc1)N2)c1ccc(F)cc1` (stereo not drawn) it was “inactive”. As for `CCc1c(C)nc2ncnn2c1Sc1ccc(NC(=O)Nc2cccc(C)c2C)cc1`, the entry is “inactive”. With `Cc1nnc(SCC(=O)N2CCC(C(O)C(C)C)CC2)s1` (stereo not drawn), the compound was called inactive. In the case of `O=C(CN1CCN(Cc2ccccc2Cl)S1(=O)=O)Nc1ccccc1Cl` it was “inactive”; in that of `CCc1nc(C)sc1CNC(=O)[C@H](N)CC(C)C`, “inactive”. In the case of `Cc1ccnc(C(NC(=O)c2ccccc2-n2cncn2)C2CC2)c1` (stereo not drawn) it was “inactive”; in that of `c1cc(CN2CCOCC2)cc(-c2ccc(NC3CCCC3)nn2)c1`, “active”; in that of `COc1cccc(Cn2c(CNS(=O)(=O)c3cccc(Cl)c3)nc3cccnc32)c1`, “inactive”.

As to `Cn1c(=O)n(Cc2ccc(F)cc2Cl)c(=O)c2cnc(-c3cccnc3)nc21`, the compound was called inactive. In the case of `Cc1cc(C)n2nc(CN(C(=O)c3ccco3)c3ccc(Cl)cc3)nc2n1` it was “inactive”; in that of `CCCc1c(C)nc2ncnn2c1Sc1ccc(NC(=O)C(C)(C)C)cc1`, “active”; in that of `C=CCn1c(=O)c2cnc(-c3ccc(OC)cc3)nc2n(C)c1=O`, “inactive”. Take `Cc1ccsc1CN(CCO)C(=O)c1ccc2c(c1)CCCO2`: the outcome was inactive.
